According to the supplement of paper PMC12494721:
Where a name gives a salt, the structure may show the parent alone.

What follows are molecules tested on Clostridium sporogenes DSM 1664 (assay: growth (OD595) fold change vs plate DMSO controls (fold change (ratio)); higher = more growth). Details: incubation time: 27 h, anaerobic, 37 °C.
Procedure, shortened: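 The reported measure is growth: the fold change against the median of DMSO controls on the plate. Absorbance at 595 nm from anaerobic 96-well mGAM cultures grown for 27 h at 37 °C was blank-subtracted, corrected for background with 20 µM compound solutions in water, and converted to OD with a calibration factor of 5. Fold changes above 1.5 appear as NA, and values are the mean of 2 biological replicates.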

| Compound | growth |
| --- | --- |
| CCc1nc(N)nc(N)c1-c1ccc(Cl)cc1 [Pyrimethamine] (20 µM) | 1.05 |
| CC(=O)Oc1cccc2c1C(=O)c1c(OC(C)=O)cc(C(=O)O)cc1C2=O [Diacerein] (20 µM) | 0.926 |
| CC(C)(CO)[C@@H](O)C(=O)NCCCO [(D)-Panthenol] (20 µM) | 0.885 |
| CCc1cc(Cl)c(OC)c(C(=O)NC[C@@H]2CCCN2CC)c1O [(S,-) Eticlopride hydrochloride] (20 µM) | 0.973 |
| O=C1c2cccc(O)c2C(=O)c2c(O)cccc21 [Danthron] (20 µM) | 0.931 |
| CN(C)CCC(c1ccc(Br)cc1)c1ccccn1 (stereo unspecified) [Brompheniramine maleate] (20 µM) | 0.959 |
| NC[C@H]1O[C@H](O[C@H]2[C@H](O[C@@H]3O[C@H](CO)[C@@H](O)[C@H]3O)[C@@H](O)[C@H](N)C[C@@H]2N)[C@H](N)[C@@H](O)[C@@H]1O [Ribostamycin sulfate salt] (20 µM) | 1.07 |
| NS(=O)(=O)c1cc2c(cc1Cl)N=CNS2(=O)=O [Chlorothiazide] (20 µM) | 1.05 |
| CCc1oc2ccccc2c1C(=O)c1cc(Br)c(O)c(Br)c1 [Benzbromarone] (20 µM) | 0.813 |
| O=C1NCN(c2ccccc2)C12CCN(CCCC(c1ccc(F)cc1)c1ccc(F)cc1)CC2 [Fluspirilene] (20 µM) | 0.921 |
| C[C@H](CCC(=O)O)[C@H]1CC[C@H]2[C@@H]3C(=O)C[C@@H]4CC(=O)CC[C@]4(C)[C@H]3CC(=O)[C@]12C [Dehydrocholic acid] (20 µM) | 0.917 |
